Laboratory results reported in PubChem BioAssay AID504558 (Broad Institute, 2011).
Screen size: about 350,000 compounds; about 2,400 (0.69%) were called active. The sample as a whole holds a higher share of actives than the screen did. Unmarked numbers belong to inactive results. No stated cut-off is given here; in the data, active means inhibition above about 41%; inconclusive means no clear call, values can overlap the other calls; inactive means below that.

experiment: blockers of LMP1-induced NF-kB reporter signal – cell-based, luminescence, single point, primary screen (AID 504558); settings: LMP1-induced NF-kappaB luciferase reporter cells, at 12.5 µM, hits give high values;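 further: 0% = neutral control wells and 100% = reference inhibitor control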

| Structure (SMILES) | inhibition |
| --- | --- |
| COc1cc(C=NNC(=O)c2cccnc2)ccc1OC(=O)c1ccccc1F | 5.47% |
| O=C(NCC(F)(F)F)c1ccc(S(=O)(=O)NCCc2ccc3c(c2)OCCO3)cc1 | 0.519% |
| COc1ccc(/C=C2\SC(=S)N(CCC(=O)N3CCOCC3)C2=O)cc1OC | 9.24% |
| O=C(Nc1nc2ccc([N+](=O)[O-])cc2s1)c1ccc(S(=O)(=O)N2CCCc3ccccc32)cc1 | 52.5% (active) |
| O=C(CN1C(=O)c2ccccc2S1(=O)=O)N1CCc2ccccc21 | 71.7% (active) |
| COc1ccc(C(C)(C)C)cc1NC(=O)CN(C)C1=NS(=O)(=O)c2ccccc21 | -11.2% |
| C/C(=N\Nc1nncc2ccccc12)c1ccc(Cl)c([N+](=O)[O-])c1 | -18.4% |
| CC(OC(=O)c1ccc(NC(=O)CC#N)cc1)C(=O)Nc1ccc(S(=O)(=O)N2CCCC2)cc1 (stereo not given) | -2.22% |
| O=C(C[n+]1ccccc1)N/N=C/c1ccc(O)cc1 | 45.7% (active) |
| N#CCCC(C#N)(c1cccnc1)N1CCOCC1 (stereo not given) | 2.43% |
| CC(=O)N1CCCc2cc(S(=O)(=O)CCC(=O)N3CCN(c4ccccc4)CC3)ccc21 | -0.617% |
| Cn1nccc1C(=O)NC1CCCc2c1cnn2-c1ccccc1F (stereo not given) | 28.4% |
| CSc1nc(-c2ccccc2)nc(C(Cl)Cl)n1 | 85.7% (active) |
| NC(=O)c1sc2nc3c(c(-c4ccccc4)c2c1N)CCC3 | 44.3% (active) |
| Cc1cc(N/C=C\C(=O)c2ccc(Cl)c(Cl)c2)no1 | -16.1% |
| O=C(Nc1ccc2c(c1)[C@@H]1C[C@@H](CC(=O)N3CCCCC3)O[C@@H](CO)[C@@H]1O2)NC1CCCCC1 | 1.38% |
| COc1ccc(NC(=O)N(C)C[C@H]2Oc3ncc(C#C[C@@H](C)O)cc3C(=O)N([C@H](C)CO)C[C@H]2C)cc1 | 3.12% |
| C[C@H]1CN([C@@H](C)CO)C(=O)CCCn2cc(nn2)CO[C@@H]1CN(C)S(=O)(=O)c1ccc(-c2ccccc2)cc1 | 1.8% |
| CC(C)CCC(=O)Nc1cc(S(=O)(=O)N2CCOCC2)ccc1N1CCCC1 | 0.721% |
| C[C@H]1CN([C@@H](C)CO)C(=O)c2cc(-c3cccc(F)c3)cnc2O[C@@H]1CN(C)S(C)(=O)=O | 5.8% |
| Cc1ccc(OCCCC(=O)Nc2ccc3c(c2)OCCO3)cc1 | 8.28% |
| CC1(C)CC(=O)C=C(N2CCOCC2)C1 | 7.14% |
| CCN1CCCC1CNC(=O)c1ccc2c(c1)NC(=O)/C(=C\c1ccccc1F)S2 (stereo not given) | -8.19% |

| Structure (SMILES) | inhibition |
| --- | --- |
| Oc1c(CN2CCCC2)cc(COCc2ccccc2)c2cccnc12 | 69% (active) |
| CN1OC[C@@H]2CN(S(=O)(=O)c3cccc(C(F)(F)F)c3)[C@H](c3ccc(-c4cc5ccccc5o4)cc3)C[C@@H]21 | 23.8% |
| CCC(C)NC(=O)CCCc1ccccc1 (stereo not given) | -18% |
| CC[C@]1(C(=O)OC)[C@H]2C(=O)N(Cc3ccccc3)C(=O)[C@H]2[C@H]2CN=C(SCc3ccc(C#N)cc3)N21 | 61.8% (active) |
| Nc1ccc(S(=O)(=O)NC(=O)c2ccccc2)cc1 | 5.43% |
| C[C@H]1CN([C@@H](C)CO)C(=O)c2cc(Br)cnc2O[C@H]1CN(C)S(=O)(=O)c1cccs1 | -1.05% |
| O=C(O)CC(SCC(=O)Nc1ccc(Br)cc1)C(=O)O (stereo not given) | -3.51% |
| O=C(CSc1nc2cc3c(cc2c(=O)n1CCC1=CCCCC1)OCO3)NCc1ccco1 | 44.3% (active) |
| Cc1ccccc1C1=N/C(=C/c2cccnc2)C(=O)O1 | 3.85% |
| CCOC(=O)c1[nH]c2ccccc2c1N=C(C)N(CC)CC | 0.352% |
| O[C@H]1C[C@H](c2ccc(Cl)cc2)N(Cc2cccs2)C[C@@H]1n1cc(C2CC2)nn1 | 1.65% |
| COc1ccc(-c2c(C#N)cnc(C)c2C)c(O)c1OC | -4.81% |
| Cc1cccc(C)c1NC(=S)N1CCCCCC1 | 23.1% |
| C[C@H]1CN([C@@H](C)CO)C(=O)CCCn2cc(nn2)CO[C@@H]1CN(C)C(=O)Nc1ccccc1 | -0.0595% |
| Cc1cc(N/N=C\c2ccc(Br)cc2)nc(-n2nc(C)cc2C)n1 | 47.1% (active) |
| NC(CSC(c1ccccc1)(c1ccccc1)c1ccc(-c2ccccc2)cc1)C(=O)O (stereo not given) | -1.87% |
| Cc1nc2ccccc2c(C(=O)O)c1-c1ccccn1 | 3.33% |
| COC(=O)c1sc(NC(=S)NC(=O)c2ccc(C)cc2)nc1C | -2.09% |
| CCOC(=O)CN/C=C(\C#N)c1ccc(F)cc1 | 1.95% |
| Cc1ccccc1C(=O)NC(=S)Nc1ccc(N2CCN(C(=O)c3ccccc3)CC2)cc1 | 43.1% (active) |
| CCN(Cc1ccncc1)C(=S)Nc1ccccc1C | 0.031% |
| O=C(Nc1ccc(N2CCN(C(=O)C3CC3)CC2)cc1)c1cccs1 | 4.6% |
| O=C(NCc1nnnn1-c1ccc(Cl)cc1)c1ccc2c(c1)OCO2 | -8.64% |

| Structure (SMILES) | inhibition |
| --- | --- |
| COc1cccc(NC(=O)N(C)C[C@@H]2Oc3ncc(Br)cc3C(=O)N([C@@H](C)CO)C[C@H]2C)c1 | 1.17% |
| COc1cccc(/C=N\Nc2nncc(-c3ccccc3)n2)c1 | -5.65% |
| Cc1cc(Nc2ccc(Br)cc2)nc2ccccc12 | -19.5% |
| CCc1nnc(NC(=O)c2ccco2)s1 | -0.797% |
| O=C(c1cc(-c2cccc(O)c2)on1)N1CCc2ccccc2C1 | -0.0205% |
| CC1(C)OC(=O)C2=C(CC(c3ccccc3)OC2CCc2ccccc2)O1 (stereo not given) | 3.89% |
| COc1ccc(OC)c(NC(=O)C2CCCN2S(=O)(=O)c2ccc3c(c2)CC(C)N3C(C)=O)c1 (stereo not given) | 1.47% |
| COc1cccc(/C=C/C(=O)Nc2ccc3c(c2)OCCO3)c1 | 58.7% (active) |
| C[C@H](CO)N1C[C@H](C)[C@H](CN(C)C(=O)Nc2ccc3c(c2)OCO3)Oc2ncc(Br)cc2C1=O | -7.49% |
| CCN1C[C@@H]2[C@@H]3C(=O)N(Cc4ccccc4)C(=O)[C@@H]3[C@](Cc3ccccc3)(C(=O)OC)N2C1=NC1CCCCC1 | 0.675% |
| CCOc1ccc(N/C=C/C(=O)c2ccccc2)cc1 | 82.1% (active) |
| C[C@H]1CN([C@@H](C)CO)C(=O)c2cc(C3=CCCCC3)cnc2O[C@@H]1CN(C)C(=O)Cc1ccccc1 | 5.28% |
| COc1ccc(C(=O)NCC2CCCO2)cc1S(=O)(=O)NCc1ccc(Cl)cc1 (stereo not given) | -0.644% |
| C[C@H](CO)N1C[C@H](C)[C@@H](CN(C)C(=O)c2cccc(F)c2)Oc2cc(-c3cncnc3)ccc2S1(=O)=O | -0.771% |
| COc1ccc(-c2nc(-c3ccccc3)no2)c(OC)c1 | 67.3% (active) |
| COc1ccc(OCC(=O)N2CCN(C(=O)c3cccs3)CC2)cc1 | -13.6% |
| COc1ccc(Cn2c(=O)oc3ccccc32)cc1 | -3.08% |
| O=C(N/N=C/c1ccccc1O)C1CCCC1 | 0.696% |
| Cc1sc2nc(-c3ccccc3F)oc(=O)c2c1C | 1.32% |
| CCc1ccccc1OCC(=O)Nc1nnc(C2CC2)s1 | -2.82% |
| CC(=O)Nc1ccc2c3c(ccc([N+](=O)[O-])c13)CC2 | 3.38% |
| CC(C)n1ncc2c(C(=O)N3CCN(Cc4cccs4)CC3)cc(C3CC3)nc21 | -5.29% |
| CC(C)(C)N(Cc1ccccc1)C(=O)c1ccncc1 | 11.5% |

| Structure (SMILES) | inhibition |
| --- | --- |
| Clc1ccc2nc(-c3ccccc3)nc(C(Cl)Cl)c2c1 | 86.7% (active) |
| Cc1ccc(NC(=O)Cn2sc3ccccc3c2=O)cc1 | 0.665% |
| CCn1c(/C=N/NC(=O)c2ccc(OC)cc2)nc2ccccc21 | 4.88% |
| O=C(CNC(=O)C(c1ccccc1)c1ccccc1)N/N=C\c1ccc2c(c1)OCO2 | -3.07% |
| N#CCCN(C(=S)Nc1ccc(Cl)c(Cl)c1)C1CCCCC1 | -1.92% |
| CCCc1cc(=O)oc2c(C)c(O)c(CN3CCCCC3)cc12 | 5.86% |
| COc1ccc(C(C)=O)cc1CSc1nc2nc(C)cc(C)n2n1 | 6.79% |
| CCC(C)Cn1c(O)cc2nn(-c3nc4ccccc4s3)c(=O)c-2c1C (stereo not given) | 51.8% (active) |
| COc1ccc(NC(=O)/C(Cl)=C(/Cl)S(=O)Cc2ccc(C)cc2)cn1 (stereo not given) | 94.5% (active) |
| COc1ccccc1-n1c(SCC(=O)Nc2ccc(Cl)cc2)nc(O)c(Cc2ccccc2)c1=O | -7.65% |
| COc1ccc(CCNC(=O)CN(c2ccccc2)S(=O)(=O)c2ccccc2)cc1 | -10.2% |
| O=C(CSc1ccc(-c2ccco2)nn1)NCc1ccc2c(c1)OCO2 | -3.64% |
| Cc1cccc(NC(=O)/C=C/c2ccc3c(c2)OCO3)n1 | -23.8% |
| CCOC(=O)c1c(NC(=O)COC(=O)c2ccc(S(=O)(=O)C(F)F)cc2)sc(C(=O)N(C)C)c1C | 1.83% |
| COc1ccc(CNc2nccs2)cc1 | 8.57% |
| CC(C)N=C1CCCC1C(=S)SSC(=S)C1CCCC1=NC(C)C (stereo not given) | 24.4% |
| COCOCCn1cc(CN2CCS(=O)(=O)N(Cc3ccc(-c4cccc(N(C)C)c4)cc3)C(CC(C)C)C2=O)nn1 (stereo not given) | 5.25% |
| Cc1nnc(N/N=C/c2ccccn2)[nH]c1=O | 60.6% (active) |
| O=C(OCC(=O)N1CCCCCC1)c1cccc(Cl)c1Cl | -36.1% |
| CN(C)CCCN(C(=O)c1ccc(S(=O)(=O)N2CCCc3ccccc32)cc1)c1nc2ccc(F)cc2s1 | -4.71% |
| Cc1ccc(-c2cn3cc(C)ccc3n2)cc1 | 82% (active) |
